Assay [1] deals with T1, Muscle, skeletal receptor tyrosine-protein kinase (Homo sapiens) (UniProt O15146).
T1 sequence (whole entry): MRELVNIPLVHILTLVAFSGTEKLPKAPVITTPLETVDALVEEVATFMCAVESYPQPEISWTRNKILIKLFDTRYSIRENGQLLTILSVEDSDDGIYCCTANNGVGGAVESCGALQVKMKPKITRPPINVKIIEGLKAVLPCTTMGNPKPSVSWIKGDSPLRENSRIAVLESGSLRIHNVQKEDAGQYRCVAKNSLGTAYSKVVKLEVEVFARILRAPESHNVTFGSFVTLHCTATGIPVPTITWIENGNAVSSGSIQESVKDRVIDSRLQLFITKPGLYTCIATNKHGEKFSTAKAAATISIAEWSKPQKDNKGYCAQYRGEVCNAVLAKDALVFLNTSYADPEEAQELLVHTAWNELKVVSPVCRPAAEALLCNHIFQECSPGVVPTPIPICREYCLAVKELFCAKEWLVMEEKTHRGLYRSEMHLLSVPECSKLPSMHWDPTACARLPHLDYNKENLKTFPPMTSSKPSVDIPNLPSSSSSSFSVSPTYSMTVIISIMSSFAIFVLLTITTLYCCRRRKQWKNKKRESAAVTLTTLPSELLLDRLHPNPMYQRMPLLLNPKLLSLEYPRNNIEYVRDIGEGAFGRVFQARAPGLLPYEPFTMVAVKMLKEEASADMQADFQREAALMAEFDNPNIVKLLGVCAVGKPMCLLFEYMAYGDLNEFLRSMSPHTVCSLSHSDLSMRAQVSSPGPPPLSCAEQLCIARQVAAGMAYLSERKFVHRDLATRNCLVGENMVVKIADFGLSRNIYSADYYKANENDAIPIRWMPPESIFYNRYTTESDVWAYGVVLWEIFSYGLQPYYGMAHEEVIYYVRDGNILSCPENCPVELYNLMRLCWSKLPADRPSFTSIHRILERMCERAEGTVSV
Conditions: at 1 µM.

In assay [2] the target is Platelet-derived growth factor receptor alpha (Homo sapiens) (UniProt P16234). Conditions: at 0.1 µM.
The target is the same in assay [3]. Conditions: at 1 µM.
In assay [4] the test system is Platelet-derived growth factor receptor alpha (Homo sapiens), P16234 [D842V]. Particulars: at 0.1 µM.
For assay [5] the test system is unchanged. Conditions: at 1 µM.
Assay [6] relates to Platelet-derived growth factor receptor alpha (Homo sapiens), P16234 [T674I]. Conditions: at 0.1 µM.
Assay [7] has the same test system. Conditions: at 1 µM.
Assay [8] deals with Platelet-derived growth factor receptor alpha (Homo sapiens), P16234 [V561D]. Conditions: at 0.1 µM.
Assay [9] shares this test system. Conditions: at 1 µM.
In assay [10] the target is Platelet-derived growth factor receptor beta (Homo sapiens) (UniProt P09619). Particulars: at 0.1 µM.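 Note: reported value is the mean percent inhibition of the kinase.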
Platelet-derived growth factor receptor beta (Homo sapiens), sequence (P09619 whole entry): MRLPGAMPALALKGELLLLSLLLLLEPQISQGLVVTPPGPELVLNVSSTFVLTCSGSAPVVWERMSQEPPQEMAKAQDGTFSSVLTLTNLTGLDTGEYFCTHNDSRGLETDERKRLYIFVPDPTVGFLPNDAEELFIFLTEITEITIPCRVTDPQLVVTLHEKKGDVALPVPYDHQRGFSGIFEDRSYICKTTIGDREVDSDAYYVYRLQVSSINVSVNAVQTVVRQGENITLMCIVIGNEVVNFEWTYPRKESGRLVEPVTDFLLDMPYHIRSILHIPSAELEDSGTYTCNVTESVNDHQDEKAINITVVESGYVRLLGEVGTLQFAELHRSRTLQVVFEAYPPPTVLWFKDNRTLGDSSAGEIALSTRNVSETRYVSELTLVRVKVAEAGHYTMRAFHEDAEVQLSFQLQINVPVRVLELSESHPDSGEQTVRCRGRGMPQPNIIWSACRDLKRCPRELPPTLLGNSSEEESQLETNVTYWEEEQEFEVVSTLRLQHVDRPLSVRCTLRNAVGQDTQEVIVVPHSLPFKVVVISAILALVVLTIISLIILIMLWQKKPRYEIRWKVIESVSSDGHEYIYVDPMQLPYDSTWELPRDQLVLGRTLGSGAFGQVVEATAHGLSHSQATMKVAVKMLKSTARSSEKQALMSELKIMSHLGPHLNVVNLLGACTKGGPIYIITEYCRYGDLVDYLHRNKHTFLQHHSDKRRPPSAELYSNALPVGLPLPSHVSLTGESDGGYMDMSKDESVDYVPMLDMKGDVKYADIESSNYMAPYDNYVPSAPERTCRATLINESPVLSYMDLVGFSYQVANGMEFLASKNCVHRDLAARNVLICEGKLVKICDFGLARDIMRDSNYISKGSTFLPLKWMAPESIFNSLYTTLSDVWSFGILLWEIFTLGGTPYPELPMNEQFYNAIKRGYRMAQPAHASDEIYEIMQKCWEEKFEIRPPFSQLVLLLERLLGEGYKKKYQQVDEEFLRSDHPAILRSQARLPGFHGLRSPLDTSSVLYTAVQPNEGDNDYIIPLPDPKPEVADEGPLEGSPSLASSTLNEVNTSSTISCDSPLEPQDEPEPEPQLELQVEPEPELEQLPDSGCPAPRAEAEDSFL

Platelet-derived growth factor receptor alpha (Homo sapiens), P16234 [D842V], sequence (P16234 whole entry D842V): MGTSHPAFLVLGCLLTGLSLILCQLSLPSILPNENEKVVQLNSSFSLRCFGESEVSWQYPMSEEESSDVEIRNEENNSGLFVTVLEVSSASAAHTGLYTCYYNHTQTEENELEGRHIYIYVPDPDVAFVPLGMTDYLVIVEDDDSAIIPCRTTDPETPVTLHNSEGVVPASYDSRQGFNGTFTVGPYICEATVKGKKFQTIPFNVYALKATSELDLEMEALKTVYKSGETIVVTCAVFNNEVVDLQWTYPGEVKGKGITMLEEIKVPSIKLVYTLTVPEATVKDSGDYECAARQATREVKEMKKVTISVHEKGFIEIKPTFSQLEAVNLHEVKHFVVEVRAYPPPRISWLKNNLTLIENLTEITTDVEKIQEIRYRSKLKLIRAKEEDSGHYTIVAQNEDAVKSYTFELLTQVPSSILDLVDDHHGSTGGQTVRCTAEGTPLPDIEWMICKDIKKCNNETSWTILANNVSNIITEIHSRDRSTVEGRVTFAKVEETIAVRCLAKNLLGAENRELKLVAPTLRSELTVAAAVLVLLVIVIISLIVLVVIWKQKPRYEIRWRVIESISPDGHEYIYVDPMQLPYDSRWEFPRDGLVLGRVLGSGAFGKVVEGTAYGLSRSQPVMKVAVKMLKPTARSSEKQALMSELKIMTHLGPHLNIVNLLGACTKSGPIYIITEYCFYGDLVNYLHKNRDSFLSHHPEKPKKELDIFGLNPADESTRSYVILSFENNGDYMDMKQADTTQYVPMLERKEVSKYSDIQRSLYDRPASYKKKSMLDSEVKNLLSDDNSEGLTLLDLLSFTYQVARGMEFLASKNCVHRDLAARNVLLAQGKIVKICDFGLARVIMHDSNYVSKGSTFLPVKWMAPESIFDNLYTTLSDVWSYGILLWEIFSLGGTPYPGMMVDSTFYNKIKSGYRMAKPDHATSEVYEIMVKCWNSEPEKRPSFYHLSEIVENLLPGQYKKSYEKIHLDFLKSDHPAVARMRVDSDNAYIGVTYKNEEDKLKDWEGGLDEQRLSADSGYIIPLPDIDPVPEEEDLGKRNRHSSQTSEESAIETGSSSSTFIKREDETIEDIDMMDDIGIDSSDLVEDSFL
Platelet-derived growth factor receptor alpha (Homo sapiens), P16234 [V561D], sequence (P16234 whole entry V561D): as the sequence (P16234 whole entry D842V) above, with V561D, V842D counted along it
Platelet-derived growth factor receptor alpha (Homo sapiens), sequence (P16234 whole entry): as the sequence (P16234 whole entry D842V) above, with V842D counted along it
Platelet-derived growth factor receptor alpha (Homo sapiens), P16234 [T674I], sequence (P16234 whole entry T674I): as the sequence (P16234 whole entry D842V) above, with T674I, V842D counted along it

The inhibition is the relative decrease from the control value, in per cent. `Nc1nccc(-c2c(-c3ccc(F)cc3)ncn2C2CCC(O)CC2)n1` (stereo not given): the inhibition in assay [1] was 4.37%; in assay [2] it was 2.63%; in [3] it was 21.6%; in assay [4], 2.7%; in assay [5], 14.2%; in assay [6], 0.95%. The inhibition is 0.82% in assay [7], 5.61% in assay [8], 21.1% in [9] and 5.21% in assay [10].

With `NC(=O)c1cc(-c2ccc(F)cc2)cc(-c2ccncc2)c1N`, the inhibition in [1] is 1.32%; in assay [2], 3.04%; in assay [3], 7.4%; in assay [4], 1.68%; in assay [5], 12.2%; in assay [6] it was 4.18%. Besides, the inhibition in assay [7] was 7.19%; in assay [8] it was 3.94%; in assay [9] it was 4.61%; in assay [10] it was 2.02%.

`Cc1nnc(-c2ccc(C)c(-c3ccc(C(=O)NCc4ccc(Cl)cc4)cc3)c2)o1`: the inhibition came to 0.1% in [1]; 4.51% in assay [2]; 8.84% in assay [3]; 3.25% in assay [4]; 2.53% in [5]; 6.19% in assay [6]. The inhibition in assay [7] amounted to 6%; in assay [8], 1.34%; in assay [9], 2%; in [10], 1.36%.

`Fc1ccc(-c2ncn(C3CCNCC3)c2-c2ccnc(Oc3ccc(Oc4ccccc4)cc3)n2)cc1`: the inhibition in assay [1] stood at 8.37%; in assay [2], 3.69%; in [3], 9.58%; in [4] it was 0.69%; in [5] it was 1.95%; in [6], 2.85%. For the same compound, the inhibition worked out at 6.65% in assay [7], 2.74% in [8], 3.75% in assay [9] and 2.57% in assay [10].

For the compound `O=C(Nc1n[nH]c2nc(-c3ccco3)ccc12)C1CC1`, the inhibition in assay [1] amounted to 7.97%; in [2], 6.36%; in [3], 10.6%; in assay [4] it was 3.54%; in assay [5] it was 6.18%; in [6] it was 4.27%. Besides, the inhibition in assay [7] was 6.36%; in assay [8], 3.66%; in assay [9] it was 7.73%; in assay [10] it was 1.45%.

On to `CCC(=O)Nc1ccc(C)c(-c2ccc(C(=O)NCC3CC3)cc2)c1`, for which the inhibition was determined as 0.72% in assay [1]; 3.2% in assay [2]; 11.6% in assay [3]; 2.61% in assay [4]; 3.14% in assay [5]; 3.93% in [6]. Also, the inhibition is 4.6% in assay [7], 4.95% in assay [8], 3.77% in assay [9] and -0.7% in [10].

For `CN(C)CCOc1ccc(-c2cc(-c3ccc4c(c3)CCC4=NO)c(-c3ccncc3)o2)cc1`, the inhibition was -1% in assay [1]; 3.05% in [2]; 9.14% in assay [3]; 0.21% in [4]; 2.8% in [5]; -0.07% in [6]. In addition, the inhibition in assay [7] came out at 2.19%; in [8] it was 0.77%; in assay [9] it was 4.25%; in assay [10], 2.38%.

Take `COc1ccc2cc(-c3c(-c4ccncc4)nc(-c4ccc(S(C)(=O)=O)cc4C)n3C)ccc2c1`: the inhibition in [1] turned out to be 6.38%; in [2] it was 7.63%; in assay [3], 23.6%; in assay [4] it was 2.7%; in [5], 12.3%; in [6] it was 7.17%. In addition, the inhibition in assay [7] was 10.1%; in assay [8], 8.36%; in assay [9] it was 15.3%; in assay [10], 2.38%.

As to `Cc1ccc(C(=O)NC2CCC2)cc1-c1ccc(C(=O)NCC2CC2)cc1`, the inhibition is 3.12% in [1]; 1.47% in assay [2]; 4.53% in assay [3]; 3.52% in assay [4]; 0.66% in [5]; 3.43% in [6]. Besides, the inhibition was 3.17% in [7], 2.49% in assay [8], 5.32% in [9] and -0.12% in assay [10].

As to `NS(=O)(=O)c1ccc(N/N=C2\C(=O)Nc3ccc(-c4cnco4)cc32)cc1`, the inhibition in [1] is 18.5%; in [2], 13.9%; in assay [3], 49.8%; in assay [4] it was 6.86%; in assay [5] it was 40.8%; in [6], 1.96%. The inhibition in assay [7] was determined as 13.9%; in assay [8], 8.44%; in assay [9], 46.8%; in assay [10], 12.1%.

As for `C[C@@H](Oc1cc(-n2cnc3ccc(OCC4CCN(C)CC4)cc32)sc1C(N)=O)c1ccccc1Cl`, the inhibition stood at 88.3% in assay [1]; 26.5% in assay [2]; 75.7% in assay [3]; 10.9% in assay [4]; 54.2% in [5]; 12.7% in [6]. In addition, the inhibition came out at 62.1% in assay [7], 14.7% in assay [8], 64.7% in assay [9] and 39.8% in assay [10].

As to `CCc1cccc(CC)c1/C=C/c1cncc(C(=O)NC)c1`, the inhibition was found to be 0.76% in assay [1]; 9.56% in assay [2]; 7.82% in assay [3]; 0.6% in [4]; 1.22% in [5]; 2.23% in assay [6]. In addition, the inhibition is 2.91% in assay [7], -0.14% in assay [8], 3.75% in assay [9] and 7.91% in assay [10].

As for `Cc1ccc(NC(=O)c2ccoc2)cc1-c1ccc(C(=O)NCC2CC2)cc1`, the inhibition in assay [1] stood at 1.19%; in assay [2], 3.05%; in assay [3], 4.97%; in assay [4], 0.3%; in [5], 0.74%; in [6] it was 0.22%. For the same compound, the inhibition in assay [7] came out at 4.2%; in assay [8], 0.35%; in [9] it was 1%; in assay [10] it was 1.42%.

On to `COc1cc(Nc2ncc3c(C)nc(-c4cccc(C(F)(F)F)c4)n3n2)cc(OC)c1OC`, for which the inhibition in assay [1] amounted to 19%; in assay [2], 13%; in assay [3] it was 25.8%; in assay [4], 2.68%; in assay [5] it was 13.1%; in assay [6], 7.3%. For the same compound, the inhibition in assay [7] amounted to 8.12%; in assay [8] it was 5.66%; in assay [9], 14.6%; in assay [10] it was 10.3%.

Regarding `C/C(Nc1ccc(S(N)(=O)=O)cc1)=C1/C(=O)Nc2ccccc21`, the inhibition in assay [1] came out at 30.9%; in [2] it was 13.8%; in assay [3], 53.2%; in [4] it was 4.56%; in assay [5], 33.6%; in [6], 34.4%. In addition, the inhibition was 95.7% in assay [7], 25% in [8], 62% in [9] and 9.96% in assay [10].
